# In the supplement of paper PMC11732987, “Enantioselective OTUD7B fragment discovery through chemoproteomics screening and high-throughput optimisation” (Communications Chemistry, 2025):
# Values without a mark were called inactive.
# Tests used:
# Assay in all cases: log2 ratio of Biotin-Ahx-Ub-VS probe labelling (fragment/DMSO); higher = less target engagement (more negative = stronger competition), active = hit call of the paper (q ≤ 0.05, log2 ratio ≤ -1)
# Settings in all cases: compound concentration: 200 uM; treatment time: 3 h
# USP19 = molecular target: T1, USP19 (UniProt O94966)
# T1 sequence (whole entry): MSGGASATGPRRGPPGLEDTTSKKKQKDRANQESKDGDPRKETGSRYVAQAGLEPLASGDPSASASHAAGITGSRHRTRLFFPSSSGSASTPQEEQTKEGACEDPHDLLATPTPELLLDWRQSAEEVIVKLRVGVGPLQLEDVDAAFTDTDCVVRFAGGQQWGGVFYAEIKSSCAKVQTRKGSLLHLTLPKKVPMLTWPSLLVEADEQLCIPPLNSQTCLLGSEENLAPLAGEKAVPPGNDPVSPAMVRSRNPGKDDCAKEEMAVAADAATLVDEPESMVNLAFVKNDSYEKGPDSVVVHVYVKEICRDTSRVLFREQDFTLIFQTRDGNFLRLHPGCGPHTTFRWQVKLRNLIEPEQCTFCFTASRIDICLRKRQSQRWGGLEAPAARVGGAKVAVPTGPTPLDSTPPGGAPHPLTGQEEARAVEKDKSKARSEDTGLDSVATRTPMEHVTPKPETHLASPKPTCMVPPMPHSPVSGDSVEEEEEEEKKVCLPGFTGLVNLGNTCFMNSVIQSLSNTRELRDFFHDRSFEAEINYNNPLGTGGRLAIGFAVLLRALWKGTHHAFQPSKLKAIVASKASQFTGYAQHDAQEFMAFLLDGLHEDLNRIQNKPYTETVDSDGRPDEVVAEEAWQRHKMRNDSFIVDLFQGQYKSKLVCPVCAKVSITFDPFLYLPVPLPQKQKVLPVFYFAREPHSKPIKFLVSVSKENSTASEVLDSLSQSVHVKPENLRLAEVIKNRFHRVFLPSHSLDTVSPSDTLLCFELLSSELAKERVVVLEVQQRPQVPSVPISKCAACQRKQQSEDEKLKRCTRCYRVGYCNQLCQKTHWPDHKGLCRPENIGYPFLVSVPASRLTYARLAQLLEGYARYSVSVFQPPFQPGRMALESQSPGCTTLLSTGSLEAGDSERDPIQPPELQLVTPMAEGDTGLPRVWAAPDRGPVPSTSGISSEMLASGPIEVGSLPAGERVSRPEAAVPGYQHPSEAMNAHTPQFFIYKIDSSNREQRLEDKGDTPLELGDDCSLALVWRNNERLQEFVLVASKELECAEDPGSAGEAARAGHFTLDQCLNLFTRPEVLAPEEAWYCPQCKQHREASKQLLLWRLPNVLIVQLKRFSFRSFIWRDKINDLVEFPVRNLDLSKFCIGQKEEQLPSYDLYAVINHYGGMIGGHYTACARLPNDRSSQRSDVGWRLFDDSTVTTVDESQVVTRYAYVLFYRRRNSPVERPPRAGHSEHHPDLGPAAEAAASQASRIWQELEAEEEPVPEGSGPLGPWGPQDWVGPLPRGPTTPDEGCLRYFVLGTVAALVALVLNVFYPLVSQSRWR
# How it was run: (§1)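 HEK293T lysate, 495 µg per sample in Tris/CHAPS/IGEPAL buffer with protease inhibitors, was treated in triplicate with fragment at 200 µM or vehicle for 3 h and then with Biotin-Ahx-Ub-VS at 0.5 µM final for 1 h. Labelled DUBs were NeutrAvidin-enriched, digested with LysC and trypsin, and run by diaPASEF LC-MS/MS. Spectronaut label-free quantities were global-median-normalised, and values are average log2 fragment/vehicle ratios by unpaired t-test on proteins with ≥2 unique peptides.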
# USP24 = USP24 (UniProt Q9UPU5)
# How it was run: as §1
# USP25 = molecular target: T2, USP25 (UniProt Q9UHP3)
# T2 sequence (whole entry): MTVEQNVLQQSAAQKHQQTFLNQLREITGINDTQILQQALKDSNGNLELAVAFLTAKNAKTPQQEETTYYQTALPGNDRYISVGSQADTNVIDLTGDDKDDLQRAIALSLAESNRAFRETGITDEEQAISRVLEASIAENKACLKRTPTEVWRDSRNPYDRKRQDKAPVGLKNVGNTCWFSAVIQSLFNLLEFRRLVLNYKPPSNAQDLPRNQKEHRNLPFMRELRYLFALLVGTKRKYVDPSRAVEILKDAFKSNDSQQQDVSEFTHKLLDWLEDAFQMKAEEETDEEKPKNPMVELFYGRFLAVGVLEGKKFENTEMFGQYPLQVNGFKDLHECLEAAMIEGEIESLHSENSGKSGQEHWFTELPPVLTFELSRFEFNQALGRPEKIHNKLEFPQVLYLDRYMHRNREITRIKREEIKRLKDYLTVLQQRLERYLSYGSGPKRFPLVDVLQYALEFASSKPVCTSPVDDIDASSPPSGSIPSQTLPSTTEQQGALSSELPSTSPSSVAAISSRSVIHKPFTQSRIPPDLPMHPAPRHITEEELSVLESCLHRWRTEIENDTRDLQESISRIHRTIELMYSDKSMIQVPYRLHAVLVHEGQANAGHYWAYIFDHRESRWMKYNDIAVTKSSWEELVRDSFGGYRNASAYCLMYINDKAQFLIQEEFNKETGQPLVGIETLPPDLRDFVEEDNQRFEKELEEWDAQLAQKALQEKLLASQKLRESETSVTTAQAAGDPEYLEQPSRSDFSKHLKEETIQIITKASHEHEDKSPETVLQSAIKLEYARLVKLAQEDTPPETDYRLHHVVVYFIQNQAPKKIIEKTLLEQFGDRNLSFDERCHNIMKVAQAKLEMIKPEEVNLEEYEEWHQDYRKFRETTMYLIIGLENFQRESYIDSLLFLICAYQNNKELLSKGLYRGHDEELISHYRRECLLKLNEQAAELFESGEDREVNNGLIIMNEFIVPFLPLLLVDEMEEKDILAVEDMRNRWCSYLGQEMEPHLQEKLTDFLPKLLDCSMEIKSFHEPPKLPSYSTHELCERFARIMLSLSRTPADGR
# How it was run: as §1
# USP28 = molecular target: T3, USP28 (UniProt Q96RU2)
# T3 sequence (whole entry): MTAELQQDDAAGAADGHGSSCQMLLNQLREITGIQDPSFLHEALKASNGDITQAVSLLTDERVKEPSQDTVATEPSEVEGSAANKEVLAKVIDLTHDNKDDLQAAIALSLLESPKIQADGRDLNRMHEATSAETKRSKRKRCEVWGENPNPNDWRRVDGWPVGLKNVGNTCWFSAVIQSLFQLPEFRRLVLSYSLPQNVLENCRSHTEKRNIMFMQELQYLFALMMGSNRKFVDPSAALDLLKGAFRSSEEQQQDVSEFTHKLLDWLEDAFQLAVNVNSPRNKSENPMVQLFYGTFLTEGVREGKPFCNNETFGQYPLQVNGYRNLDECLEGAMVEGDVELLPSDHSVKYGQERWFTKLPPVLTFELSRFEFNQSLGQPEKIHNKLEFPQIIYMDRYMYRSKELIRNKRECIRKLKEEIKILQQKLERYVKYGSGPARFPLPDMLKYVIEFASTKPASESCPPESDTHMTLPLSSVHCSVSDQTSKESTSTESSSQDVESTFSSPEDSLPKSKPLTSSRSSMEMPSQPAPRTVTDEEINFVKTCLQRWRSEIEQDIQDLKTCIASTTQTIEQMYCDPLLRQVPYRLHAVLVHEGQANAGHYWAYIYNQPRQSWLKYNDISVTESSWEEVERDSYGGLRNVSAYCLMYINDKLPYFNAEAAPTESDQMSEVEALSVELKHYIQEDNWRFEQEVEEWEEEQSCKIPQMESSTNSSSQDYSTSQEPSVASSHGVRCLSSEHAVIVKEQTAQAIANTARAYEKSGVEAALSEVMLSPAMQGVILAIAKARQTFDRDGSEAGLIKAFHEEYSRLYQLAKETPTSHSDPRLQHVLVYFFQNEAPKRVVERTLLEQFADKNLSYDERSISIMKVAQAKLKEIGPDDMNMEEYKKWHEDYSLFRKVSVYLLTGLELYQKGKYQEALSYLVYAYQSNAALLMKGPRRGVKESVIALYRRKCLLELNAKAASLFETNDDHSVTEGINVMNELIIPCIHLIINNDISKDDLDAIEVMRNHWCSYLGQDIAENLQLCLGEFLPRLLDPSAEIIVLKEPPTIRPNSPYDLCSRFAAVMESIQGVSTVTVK
# How it was run: as §1
# Sequence of USP24 (Q9UPU5 whole entry): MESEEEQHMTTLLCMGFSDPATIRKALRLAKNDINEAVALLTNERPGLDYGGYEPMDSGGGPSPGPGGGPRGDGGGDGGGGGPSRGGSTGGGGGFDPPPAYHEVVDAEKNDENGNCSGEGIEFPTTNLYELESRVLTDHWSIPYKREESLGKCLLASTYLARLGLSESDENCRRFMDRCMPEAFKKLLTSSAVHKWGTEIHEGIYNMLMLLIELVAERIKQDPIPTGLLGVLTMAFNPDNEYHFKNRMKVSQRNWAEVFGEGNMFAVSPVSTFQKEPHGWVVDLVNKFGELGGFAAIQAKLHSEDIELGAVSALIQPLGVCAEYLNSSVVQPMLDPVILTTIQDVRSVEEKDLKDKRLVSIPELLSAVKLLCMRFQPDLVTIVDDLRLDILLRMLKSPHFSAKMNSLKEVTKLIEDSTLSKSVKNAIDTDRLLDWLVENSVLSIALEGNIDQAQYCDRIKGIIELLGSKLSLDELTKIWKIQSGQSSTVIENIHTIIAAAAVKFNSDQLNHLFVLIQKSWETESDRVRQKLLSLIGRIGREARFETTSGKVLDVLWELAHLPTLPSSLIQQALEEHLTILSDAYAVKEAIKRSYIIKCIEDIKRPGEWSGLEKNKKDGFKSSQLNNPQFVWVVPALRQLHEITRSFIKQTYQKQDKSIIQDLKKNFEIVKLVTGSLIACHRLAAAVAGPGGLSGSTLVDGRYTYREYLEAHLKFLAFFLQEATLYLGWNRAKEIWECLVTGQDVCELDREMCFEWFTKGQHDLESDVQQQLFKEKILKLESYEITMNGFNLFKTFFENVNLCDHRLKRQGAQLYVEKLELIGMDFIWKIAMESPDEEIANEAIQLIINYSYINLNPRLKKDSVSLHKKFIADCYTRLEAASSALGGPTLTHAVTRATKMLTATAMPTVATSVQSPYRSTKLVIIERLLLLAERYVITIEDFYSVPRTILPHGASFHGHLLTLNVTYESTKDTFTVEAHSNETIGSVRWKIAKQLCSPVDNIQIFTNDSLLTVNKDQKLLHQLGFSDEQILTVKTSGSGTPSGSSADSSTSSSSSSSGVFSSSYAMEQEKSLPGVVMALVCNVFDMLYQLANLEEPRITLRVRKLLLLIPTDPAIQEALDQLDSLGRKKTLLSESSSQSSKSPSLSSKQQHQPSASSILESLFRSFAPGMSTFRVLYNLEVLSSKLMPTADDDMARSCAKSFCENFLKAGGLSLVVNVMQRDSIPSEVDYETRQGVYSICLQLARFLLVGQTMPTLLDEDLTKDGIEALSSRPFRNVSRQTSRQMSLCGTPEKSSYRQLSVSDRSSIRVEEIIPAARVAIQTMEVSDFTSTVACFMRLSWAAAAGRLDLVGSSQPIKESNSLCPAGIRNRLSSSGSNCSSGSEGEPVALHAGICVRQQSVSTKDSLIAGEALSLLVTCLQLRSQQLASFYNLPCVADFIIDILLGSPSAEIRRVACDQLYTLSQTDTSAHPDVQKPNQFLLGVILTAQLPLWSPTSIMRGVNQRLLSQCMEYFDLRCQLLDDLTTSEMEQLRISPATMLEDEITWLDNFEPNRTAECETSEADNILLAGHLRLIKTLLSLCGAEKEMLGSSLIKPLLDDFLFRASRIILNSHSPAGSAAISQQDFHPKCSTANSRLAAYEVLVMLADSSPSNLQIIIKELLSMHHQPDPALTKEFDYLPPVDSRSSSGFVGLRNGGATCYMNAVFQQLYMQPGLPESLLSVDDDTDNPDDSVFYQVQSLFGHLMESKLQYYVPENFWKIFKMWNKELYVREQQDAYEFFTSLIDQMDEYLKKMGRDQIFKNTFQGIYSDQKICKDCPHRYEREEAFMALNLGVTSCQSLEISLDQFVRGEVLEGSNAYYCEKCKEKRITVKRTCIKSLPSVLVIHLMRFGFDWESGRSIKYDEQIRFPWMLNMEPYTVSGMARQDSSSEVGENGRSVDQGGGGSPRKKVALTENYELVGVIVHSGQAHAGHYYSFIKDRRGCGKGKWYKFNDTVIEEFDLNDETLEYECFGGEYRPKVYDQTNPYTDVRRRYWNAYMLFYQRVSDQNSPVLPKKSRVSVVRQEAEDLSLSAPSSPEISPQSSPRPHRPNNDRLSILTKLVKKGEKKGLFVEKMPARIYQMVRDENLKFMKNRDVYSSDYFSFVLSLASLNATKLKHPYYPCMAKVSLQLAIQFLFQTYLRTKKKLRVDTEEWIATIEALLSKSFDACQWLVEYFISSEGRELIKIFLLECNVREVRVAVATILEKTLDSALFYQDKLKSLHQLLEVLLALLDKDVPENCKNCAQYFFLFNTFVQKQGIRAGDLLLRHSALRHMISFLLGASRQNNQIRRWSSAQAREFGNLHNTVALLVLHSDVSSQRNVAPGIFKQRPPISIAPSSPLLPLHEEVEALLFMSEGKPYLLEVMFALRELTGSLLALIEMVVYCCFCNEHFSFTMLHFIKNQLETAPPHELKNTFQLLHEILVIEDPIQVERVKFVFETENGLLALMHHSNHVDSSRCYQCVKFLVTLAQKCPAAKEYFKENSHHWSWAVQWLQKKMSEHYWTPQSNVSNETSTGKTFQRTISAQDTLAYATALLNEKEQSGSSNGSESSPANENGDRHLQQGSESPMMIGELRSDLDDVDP
smiles,measurement,setting,value
CC(=O)Nc1ccc(NC(=O)CCl)cc1,log2 ratio of Biotin-Ahx-Ub-VS probe labelling,USP19,-0.179
same,log2 ratio of Biotin-Ahx-Ub-VS probe labelling,USP24,-0.314
same,log2 ratio of Biotin-Ahx-Ub-VS probe labelling,USP25,-1.33 (active)
same,log2 ratio of Biotin-Ahx-Ub-VS probe labelling,USP28,-0.938
